Source: PubChem BioAssay (Center for Chemical Genomics, University of Michigan)
Shown is part of a subset that was picked to be rich in hits.
Dicer inh – blocks human Dicer maturation of pre-miR-21; Q9UPY3; cat-ELCCA pre-miR-21 Dicer processing, chemiluminescence; stronger effect = higher value; z-score at 25 µM; actives 6% (n = 47,000); AID 1347074; in the data active means z-score above about 3, passing the limit was not always enough;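 further: plate controls were vehicle for no effect and no enzyme for full effect; higher signal means more uncleaved substrate so more Dicer inhibition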
Numbers without * were called inactive; ! = a repeat was not active.

SMILES | Dicer inh
Cc1cc(CN2CC(C)OC(C)C2)cc(C)c1O (centres undefined) | -1.98
CC(C)(C)c1cc(NC(=O)CC#N)c(C(N)=O)s1 | 1.02
CC1=C(C(=O)OC2CCCCC2)C(c2ccncc2)C2=C(CCCC2=O)N1 (centres undefined) | -5.09
CC(C)C[C@H](NC(=O)OCC1c2ccccc2-c2ccccc21)C(=O)O | 4.6*
S=c1nccc(-c2ccc3c(c2)OCCO3)[nH]1 | 0.1
CCOC(=O)N1CN(Cc2ccccc2)Cc2c1oc1ccccc1c2=O | -0.93
CCOC(=O)C1=C(C)NC2=C(C(=O)c3ccccc32)C1c1ccc(CC)cc1 (centres undefined) | -2.51
CCOC(=O)c1c(N(C)S(C)(=O)=O)sc(C)c1C | 3.65*
CCOC(=O)c1c(NC(=O)CC)sc2c1CCC2 | 1.43
COc1ccccc1C1C(C(=O)OC(C)C)=C(C)NC2=C1C(=O)CC(c1ccccc1)C2 (centres undefined) | 1.83
Cc1cc(=O)[nH]c(SCC(=O)c2c(C)[nH]c3ccccc23)n1 | -1.05
O=C(CC1(O)C(=O)N(CCc2ccccc2)c2ccccc21)c1ccccn1 (centres undefined) | -5.28
O=c1oc2cc3occ(-c4ccc(F)cc4)c3cc2c2ccccc12 | 0.95
Cc1[nH]nc(Nc2ccc(C(C)C)cc2)c1[N+](=O)[O-] | 0.47
CC(C)(C)c1cc2nc(C(F)(F)F)cc(NNC(=O)Nc3ccccc3)n2n1 | 0.68
CCOC(=O)CSc1nc(-c2ccc(OC)cc2)cc(C(F)(F)F)c1C#N | 2.32
CS/C(=C(\C#N)C(=O)C1CC1)N1CCOCC1 | -1.28
CCOc1ccc(C2Nc3ccccc3-c3cc(C)nn32)cc1 (centres undefined) | 3.24*
Cc1ccc(C(C)C)cc1C(=O)CC1(O)C(=O)Nc2ccccc21 (centres undefined) | -1.24
Cc1oc2c(F)c(F)c(F)c(F)c2c1S(=O)(=O)Oc1ccc(F)cc1 | 0.07
CCOC(=O)C1=C(C)NC2=C(C(=O)CC(c3ccccc3)C2)C1c1ccc(O)c(OCC)c1 (centres undefined) | 0.02
CCCCSc1ncnc2c1sc1nc3c(cc12)COC(C)(C)C3 | -0.85
O=C(NCc1ccc(F)cc1)c1cnn2c1NC(c1cccs1)CC2C(F)(F)F (centres undefined) | 2.22
O=C1CC(c2ccc3c(c2)OCO3)c2c(n[nH]c2-c2ccccc2)N1 (centres undefined) | -0.77
O=S(=O)(c1ccc(Cl)cc1)n1nccc1-c1csc(-c2ccccc2)n1 | 1.07
SMILES | Dicer inh
Clc1cccc(CNCc2ccc3c(c2)OCO3)c1 | -0.32
COc1cccc(Cn2c(-c3nonc3N)nc3ccccc32)c1 | 4.23*
O=C(Nc1nc(-c2ccccc2)cs1)c1ccc(Cl)cc1 | 2.17
O=C(CCc1ccc(O)cc1)c1c(O)cc(O)cc1O | 3.59*
COc1ccccc1NC(=S)N/N=C/c1ccco1 | 1.44
CCOC(=O)N1CCN(CN2CCCCC2=O)CC1 | 1.18
Cc1ccccc1Nc1nc(C2(C)CC(C(C)C)C(=O)O2)cs1 (centres undefined) | -0.01
CCCCNc1cc(=O)n(C)c(=O)n1C | 0.7
O=C(Cn1c(NCCO)nc2ccccc21)c1ccc(Cl)cc1 | 1.79
O=C1OC(c2ccccc2)=N/C1=C\c1ccc(/C=C2\N=C(c3ccccc3)OC2=O)cc1 | -0.88
COC(=O)c1scc2c(Sc3nccn3C)cc(C(F)(F)F)nc12 | 0.21
Cc1cc(C(C)(C)C)c(O)c(C)c1CC1=NCCN1 | -0.7
O=S(=O)(NCCc1ccccn1)c1ccc(S(=O)(=O)N2CCCC2)cc1 | -0.08
O=C(O)C1CC(=O)N(c2ccc(Oc3ccccc3)cc2)C1 (centres undefined) | 1.62
Cc1ccc(Cl)c(OCC(O)Cn2cnc3ccccc32)c1 (centres undefined) | 0.51
O=C(O)CCC(=O)NCC1COc2ccccc2O1 (centres undefined) | -0.62
O=C1c2ccccc2C(=O)N1c1nc(-c2ccc(Cl)cc2)cs1 | 1.08
CCOc1ccc(N2C(=O)CC(Sc3nc(C)c(CC)c(C)c3C#N)C2=O)cc1 (centres undefined) | 3.39*
O=C(O)C1c2ccccc2C(=O)N(Cc2ccc3c(c2)OCO3)C1c1cccnc1 (centres undefined) | 1.39
O=C(Nc1ccc(Cl)cc1)Nc1nc(-c2cc(Cl)c(Cl)s2)cs1 | 1.52
O=c1c2ccccc2nc(SCc2ccccc2)n1-c1ccc(F)cc1F | -0.62
C[n+]1c(/C=C/c2ccc3c(c2)OCO3)sc2ccccc21 | 12.3
O=C1CC(N2CCN(c3ccccn3)CC2)C(=O)N1c1ccc(F)cc1 (centres undefined) | 0.49
Cc1ccnc(Nc2nc(-c3c(C)nc4ccccn34)cs2)c1 | 3.09*
CC(C)CSc1nc2ccccc2n1CC(=O)O | 3.21*
SMILES | Dicer inh
COc1cc2nc(/C=C/c3ccccc3)oc(=O)c2cc1OC | 0.14
COc1ccc(/C=C/c2nc(-c3ccncc3)no2)cc1OC | 1.44
CCNc1nc(SCC(=O)OCC)nc2sc3c(c12)CCC(C)C3 (centres undefined) | -1.12
COC(=O)c1c(NC(=O)COc2ccc(Br)cc2)sc2c1CCC(C)C2 (centres undefined) | 1.76
CS(=O)(=O)NCCc1ccncc1 | 0.42
CC(=O)Oc1ccc(C2C3=C(CC(C)(C)CC3=O)Nc3ccc4ccccc4c32)cc1 (centres undefined) | 0.32
CC1(c2ccc(OS(=O)(=O)c3ccc(Cl)cc3)cc2)SCCS1 | -0.76
C[C@H](Cc1ccccc1)Nc1ncnc2c1ncn2[C@@H]1O[C@H](CO)[C@H](O)C1O (some centres undefined) | -1.16
CSc1sc(NC(=O)Nc2ccccc2C(F)(F)F)c(-c2ccc(Cl)cc2)c1C#N | -1.39
COc1ccccc1NC(=S)N1CC(C)(C)C1=O | -0.45
COc1ccc2nc(N)sc2c1 | 0.42
COc1ccccc1C1C(C(=O)OC(C)C)=C(C)Nc2nnnn21 (centres undefined) | 3.17*
COc1ccc(Cl)cc1NC(=O)c1cnn2c1NC(c1ccco1)CC2C(F)(F)F (centres undefined) | 3*
Cc1[nH]ncc1Sc1ccc(Cl)cc1 | -1.72
Cn1nc(NC(=O)COCC(=O)O)c2c(F)cccc21 | -0.29
COc1ccc(C2Oc3c(OC)cccc3C3CC(c4ccccc4O)=NN32)c(OC)c1 (centres undefined) | 3.72
CC(CN1c2ccccc2Sc2ccccc21)N(C)C (centres undefined) | 3.8*!
COc1nccnc1NS(=O)(=O)c1ccc(NC(=O)c2cc(Cl)cc(Cl)c2)cc1 | 2.17
COc1cccc(C2CC(c3ccc(OCc4ccccc4)cc3)n3nc(N)nc3N2)c1 (centres undefined) | 0.59
COc1ccccc1C1CCN(Cc2ccc(Cl)cc2Cl)CC1 | -0.25
COc1ccc(C2C(C#N)=C3N=C(N)c4ccccc4N3C3=C2C(=O)CC(C)(C)C3)cc1OC (centres undefined) | 8.18*
Cc1nc(C)c(-c2csc(Nc3ccc(N(C)C)cc3)n2)s1 | 4.08*
CCOc1ccccc1C1C2=C(Nc3c1c(=O)[nH]c(=O)n3CCCOC)c1ccccc1C2=O (centres undefined) | -1.16
Cc1ccc(-c2cc(C(F)(F)F)n3ncc(C(=O)Nc4ccc5c(c4)OCO5)c3n2)cc1 | -0.12
O=C(CSc1ncn[nH]1)Nc1ncc(Br)s1 | -0.3
COCCOC(=O)C1=C(C)NC2=C(C(=O)CC(c3cccs3)C2)C1c1ccc(C(=O)OC)cc1 (centres undefined) | -0.66
Cc1cc(F)ccc1S(=O)(=O)Nc1ccc2oc(=O)sc2c1 | 7.85*
O=C1c2ccccc2-c2onc3ccc(Nc4ccccc4)c1c23 | 0.12
CCOC(=O)C1CC(=O)C(C(=O)OCC)CC1=O (centres undefined) | -0.45
